Results published in PubChem BioAssay AID1259415 (National Center for Advancing Translational Sciences (NCATS), 2018).
The campaign covered roughly 410,000 compounds. About 18,000 (4.4%) were called active. Not shown: some 7% with an inconclusive outcome. The sample holds actives, similar compounds and a random draw of the others, so the mix is not that of the screen. Rule as the data show it: active = activity change below about -60%; inconclusive = no clear call, values can overlap the other calls; inactive = above about -39%.

Test: qHTS Assay for inhibitors of the human cytomegalovirus (HCMV)
Details: HFF cells, HCMV-luciferase reporter, 72 h; at 57.5 µM; hits give low values
How it was run: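 Compounds were evaluated in HFFs infected with an HCMV luciferase reporter virus (MOI 1 PFU/cell). Luciferase in lysates collected 72 h post infection served as the replication measure.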
% is scaled to controls: 0 for no effect and ±100 for the full control effect.

Structure (SMILES) | activity change, negative = inhibition
O=C(NCCc1ccccc1)c1ccc2c(c1)N(Cc1ccc(F)cc1)C(=O)c1ccccc1S2(=O)=O | 10.3% (inactive)
COc1ccc(S(=O)(=O)Nc2cc3c(C(=O)OC(C)C)c(C)oc3c3ccccc23)cc1 | 4.89% (inactive)
CCCN(CCC)C(=O)Cn1c(=O)n(-c2ccc(Cl)cc2)c(=O)c2c3c(sc21)CCCCC3 | 7.98% (inactive)
COC(=O)c1ccccc1NC(=O)c1cncc(Br)c1 | -30.4% (inactive)
COc1cc(NC(=O)C2CC(c3ccccc3O)=NO2)c(OC)cc1Cl (stereo not drawn) | 0.764% (inactive)
Cc1ccc(Cl)cc1NC(=O)C(C)n1nnc2sc(-c3ccccc3)cc2c1=O (stereo not drawn) | 17.8% (inactive)
NC(=S)NN=Cc1ccc(OC(=O)COc2cc(Cl)c(Cl)cc2Cl)cn1 | -75.3% (active)
Cc1ccc(C(O)c2nnc(Nc3cccc(Oc4ccccc4)c3)s2)cc1 (stereo not drawn) | -5.85% (inactive)
CCOc1ccc(S(=O)(=O)c2cn(Cc3ccccc3)c3ccc(OCC)cc3c2=O)cc1 | -13.1% (inactive)
O=c1c2ccccc2n(Cc2cccc(Cl)c2)c(=O)n1Cc1ccccc1 | -14.5% (inactive)
COc1ccccc1-n1c(-c2ccc(C)cc2)cn2c3c(=O)n(C)c(=O)n(C)c3nc12 | -0.712% (inactive)
CCOc1ccc(S(=O)(=O)NCCC(=O)NNC(=O)c2ccc(F)cc2)cc1 | 70.6% (inactive)
CCc1cccc(NC(=O)Cn2nc(CC)n3c(cc4cc(C)ccc43)c2=O)c1 | 18.4% (inactive)
COc1ccc(N(Cc2ccc(N(C)C)cc2)C(=O)c2ccc(S(C)(=O)=O)cc2)cc1 | 6.32% (inactive)
CC(OC(=O)CN1C(=O)C2CCCCC2C1=O)C(=O)Nc1ncc(Cl)cc1Cl (stereo not drawn) | 22.5% (inactive)
COc1ccccc1CNc1ccc(-c2nc(-c3ccccc3C)no2)cc1[N+](=O)[O-] | 3.35% (inactive)
CC(NC(=O)Nc1cccc([N+](=O)[O-])c1)c1ccc2c(c1)OCO2 (stereo not drawn) | -64.3% (active)
COc1ccc(NC(=O)COCc2cc(-c3ccco3)on2)cc1 | 10.4% (inactive)
COc1ccc(C2c3c(oc4ccccc4c3=O)C(=O)N2Cc2ccc3c(c2)OCO3)cc1 (stereo not drawn) | -4.99% (inactive)
CCC(Cc1ccccc1)NS(=O)(=O)c1ccc2c(c1)NC(=O)CS2 (stereo not drawn) | -70.6% (active)
CCN(CC)C(=O)C1=C(C)N(Cc2ccc(C(C)(C)C)cc2)C(=O)C(CC(=O)NCc2cccc3ccccc23)C1 (stereo not drawn) | 16.5% (inactive)
CC1CN(C(=O)N2CCC(C(=O)NCc3cccs3)CC2)c2ccccc2O1 (stereo not drawn) | 8.43% (inactive)
Cc1ccc(-c2noc(CCC(=O)Nc3ccccc3N3CCN(C)CC3)n2)cc1 | -68.8% (active)
O=C(CCc1nc(CN2CCN(S(=O)(=O)c3ccc(Br)cc3)CC2)no1)N1CCCCC1 | 20.2% (inactive)

Structure (SMILES) | activity change, negative = inhibition
COc1cccc(NC(=O)C2C(c3ccccc3)C2(Cl)Cl)c1 (stereo not drawn) | -32.5% (inactive)
Cc1ccc(-c2nnc(SCc3ccccc3C)o2)cc1 | 82.8% (inactive)
Cc1ccccc1-c1n[nH]c(=S)n1/N=C/c1ccc(-c2ccccc2Br)o1 | -88.9% (active)
O=c1n(Cc2cccc(C(F)(F)F)c2)c2ccccc2c2nc(-c3ccccc3)nn12 | 26.8% (inactive)
COc1cccc(-c2nnc(SCC(=O)N3CCC(C)CC3)o2)c1 | -9.59% (inactive)
CCc1c(C)sc(NC(=O)C2c3ccccc3Oc3ccccc32)c1C(=O)OC(C)C | 23.5% (inactive)
COc1ccc(-c2onc(C)c2C)cc1S(=O)(=O)NCc1cccs1 | 86.9% (inactive)
c1ccc(C(=NNc2nc3ccccc3s2)c2ccccn2)cc1 | -99.2% (active)
CC(=O)Nc1ccc(CC#N)cc1 | 26.2% (inactive)
CC(C)=N/N=C1/NC(=O)C(Cc2ccccc2)S1 (stereo not drawn) | 29.3% (inactive)
N#C/C(=C\c1ccc(-c2cccc([N+](=O)[O-])c2)o1)C(=O)NCCN1CCOCC1 | -67.8% (active)
CCCCNC(=O)CSc1nc2cc3c(cc2c(=O)n1CCCCCC(=O)NCc1ccc2c(c1)OCO2)OCO3 | 25.2% (inactive)
Cc1ccc2nc(CN3CCN(S(=O)(=O)c4ccc(C)c(C)c4)CC3)oc2c1 | 1.05% (inactive)
C=CCNC(=S)NNc1ncnc2sc3c(c12)CC(C)(C)OC3 | -105% (active)
Cc1nc2c(-c3ccc(F)cc3)c(C)nn2c(C)c1CCC(=O)N1CCN(c2ccccn2)CC1 | -68.5% (active)
O=Nc1c(O)cc(O)c2ccccc12 | 13.3% (inactive)
COc1cccc(/C=C2\Sc3ccc(C(=O)NCC4CCCO4)cc3N(C)C2=O)c1 (stereo not drawn) | -14.4% (inactive)
COc1ccc(NC(=O)CSc2nc3ccccc3n2CC(=O)N2CCCCC2C)cc1 (stereo not drawn) | -20.6% (inactive)
COc1cc(C(=O)N(Cc2ccc(C(C)C)cc2)C2CCS(=O)(=O)C2)cc(OC)c1OC (stereo not drawn) | 11.7% (inactive)
CCN1CCN(C(=O)CN(C)S(=O)(=O)c2ccc3ccccc3c2)CC1 | -9.61% (inactive)
CC1(c2cccc([N+](=O)[O-])c2)CC(C)(C)N(C(=O)c2ccccc2)c2ccccc21 (stereo not drawn) | -23.1% (inactive)
Cc1c(NC(=O)C(C)Oc2cccc(Cl)c2)c(=O)n(-c2ccccc2)n1C (stereo not drawn) | -25% (inactive)
CC(=O)c1cccc(-c2cnc3c(NC=O)cc(-c4ccc(N5CCN(C)CC5)cc4)cn23)c1 | 19.8% (inactive)
CNc1ccc(-c2nc(-c3ccco3)no2)cc1[N+](=O)[O-] | 102% (inactive)

Structure (SMILES) | activity change, negative = inhibition
CCN(C(=O)COC(=O)c1c(C)nn(-c2ccccc2)c1Cl)c1c(N)n(Cc2ccccc2)c(=O)[nH]c1=O | -3.2% (inactive)
Cc1ccccc1-c1nc2cc(NC(=O)c3cccc(OCCC(C)C)c3)ccc2o1 | -15.9% (inactive)
COC(=O)c1ccc2c(c1)N(CC(=O)Nc1ccc(C)c(C)c1)C(=O)c1ccccc1S2 | 6.12% (inactive)
CC1CCN(c2ccc(S(=O)(=O)Nc3cc(C(=O)O)cc(C(=O)O)c3)cc2[N+](=O)[O-])CC1 | 31% (inactive)
CC(=O)N1c2ccc(S(=O)(=O)N3CCCC(C(=O)Nc4cccc(F)c4)C3)cc2CC1C (stereo not drawn) | -31.3% (inactive)
CCOC(=O)N1CCc2c(sc(NCc3cccc(F)c3)c2C(=O)Nc2ccccc2OCC)C1 | 30.2% (inactive)
COc1ccc(S(=O)(=O)NCC(c2ccc(N(C)C)cc2)N2CCCC2)cc1 (stereo not drawn) | -4.35% (inactive)
CCOc1ccccc1CNCc1c(C(=O)O)c(C)n(Cc2ccc(C)cc2)c1C | 2.89% (inactive)
COc1ccc(CCNC(=O)CCc2cn(C)c3ccccc23)c(OC)c1 | -11% (inactive)
COc1ccccc1NS(=O)(=O)c1ccc(C)c(C(=O)NCC(c2ccco2)N(C)C)c1 (stereo not drawn) | -6.15% (inactive)
CCCCOC(=O)/C(C#N)=C/c1ccc(-c2cccc(C(F)(F)F)c2)o1 | -3.64% (inactive)
Cc1ccc(CNC(=O)CCC(=O)N2Cc3ccccc3Oc3ncccc32)cc1 | -2.66% (inactive)
Cc1cccc(N2CCN(c3c(CN4CCCC4)c(=O)oc4ccccc34)CC2)c1C | 21.8% (inactive)
CSCC[C@H](NC(=O)NCCc1ccc(F)cc1)C(=O)O | -21.4% (inactive)
COc1cccc(CNc2nc(NCc3ccccc3OC)nc3ccsc23)c1 | -90.2% (active)
COc1ccc(S(=O)(=O)c2cn(C)c3cc(N4CCCCC4)c(F)cc3c2=O)cc1 | -2.52% (inactive)
Cc1ccc(NS(=O)(=O)c2ccc(C)c(NC(=O)COc3ccc4ccccc4c3)c2)c(C)c1 | -81.5% (active)
Fc1ccccc1/C=N/Nc1cc(N2CCCCC2)ncn1 | 76.3% (inactive)
CC1CCCN(CCOCCOc2ccccc2-c2ccccc2)C1 (stereo not drawn) | -71.7% (active)
Cc1cc(C)cc(NS(=O)(=O)c2ccc(Oc3ncc(C(F)(F)F)cc3Cl)cc2)c1 | -17.1% (inactive)
Nc1nnc2c(C(F)(F)F)nc3ccccc3n12 | 1.13% (inactive)
Cc1ccc(C(C)(C)C)c(OCCCCN2CCCC2)c1 | -65.6% (active)
CC(C)c1ccc2oc(-c3cc(NC(=O)c4cccs4)ccc3Cl)nc2c1 | -18.9% (inactive)
COc1ccc(CNc2nc(-c3ccc(Cl)cc3)nn2S(=O)(=O)c2ccc(C)cc2)cc1 | 9.27% (inactive)

Structure (SMILES) | activity change, negative = inhibition
Cc1nc(N2CCOCC2)c2c(C)c(C(=O)Nc3ccc(C(F)(F)F)cc3)sc2n1 | -84.9% (active)
Cc1ccc(CNS(=O)(=O)c2ccc(-c3cc(C(F)(F)F)on3)s2)cc1 | 87.2% (inactive)
O=C(c1c(F)cccc1F)N1CCN(c2ncc(Br)cn2)CC1 | 2.5% (inactive)
C#CC(C)(CC)NC(=O)Cn1nnc(-c2ccc(OCc3c(F)cccc3Cl)cc2)n1 (stereo not drawn) | -28.3% (inactive)
CCOc1ccc(NC(=O)c2cc(S(=O)(=O)N3CCCC3)c[nH]2)cc1 | -31.5% (inactive)
CSc1ncc(C(=O)NCc2ccccc2Cl)c(C(F)(F)F)n1 | -2.41% (inactive)
COc1ccccc1OCCCn1c(-c2ccc(Cl)cc2)nc2ccccc2c1=O | 39.4% (inactive)
CCc1nn(-c2cc(Oc3cccc4ccccc34)nc(-c3ccccc3)n2)c(N)c1C#N | -68% (active)
Cc1ccc2nc(COc3cccc(NC(=O)c4ccccc4Cl)c3)cc(=O)n2c1 | 0.182% (inactive)
Cc1cccc(OCC(=O)Nc2ccc(C(=O)O)cc2NC(=O)COc2cccc(C)c2)c1 | -3.05% (inactive)
COc1nc(OC)nc(N(C)CCO)n1 | -12.6% (inactive)
COc1ccc(-c2csc(C(O)c3cccc(Cl)c3)n2)cn1 (stereo not drawn) | -37.6% (inactive)
CCCOC(=O)c1[nH]c2c(c1C)C(=O)CC(c1cccs1)C2 (stereo not drawn) | -91.4% (active)
Fc1ccccc1N=C1Nc2cccc3cccc1c23 | -68.6% (active)
O=C(CC(c1cccs1)N1Cc2ccccc2C1=O)Nc1ccc(F)c(F)c1 (stereo not drawn) | -28.8% (inactive)
CCOC(=O)CN(C(=O)COc1nc(C)cc(C)c1C#N)c1ccc(Cl)cc1 | -1.87% (inactive)
COc1ccc(S(=O)(=O)N[C@H]2CC[C@@]34CCCN3C(=O)CCC[C@H]4[C@H]2Cc2ccccc2)cc1 | -13.9% (inactive)
CCOC(=O)c1c(C)[nH]c(C)c1S(=O)(=O)NCC(=O)NCc1cccc(C)c1 | -20.2% (inactive)
O=C(/C=C/c1ccc([N+](=O)[O-])o1)NNC(=O)c1ccc(F)cc1 | -99.5% (active)
COc1ccc(NC(=O)Cn2c(=O)cc(C)c3c(C)nn(-c4cccc(Cl)c4C)c32)cc1OC | -103% (active)
Cc1ccc(C)c(S(=O)(=O)N(C)c2ccc(OC(=O)C3CCN(C(=O)c4ccc(F)cc4)CC3)cc2)c1 | -83.9% (active)
